Consider 9 compounds from PubChem BioAssay.

Activity calls are given as the source filed them.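 Rule for the calls, unless noted: active = inhibition at or above 50% at 10 µM; inactive = inhibition below 50%.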

The nature of assay [1]: inhibitors of TNFa-induced NFkB p65 translocation, primary screen, imaging, HUVEC, MLSMR starter and 10KST1 sets (AID 438;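 active = inhibition above 20% together with a positive visual image hit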;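 note: compound added about 3h40 before a 20 min TNFalpha stimulation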;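 for inhibition: signal is the nuclear over cytoplasmic p65 intensity ratio per well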). The following applies: HUVEC TNFa-induced p65 nuclear translocation; cell count: measured here: nuclei count (cytotoxicity indicator), at 2.08 µM; inhibition: at 2 µM, stronger effect = higher value, 0% TNFa-plus-vehicle, 100% no-TNFa wells.
Assay [2] can be described thus: inhibitors of mutant huntingtin aggregation, primary screen, imaging, exon1htt(103Q)mCFP cells, high-content imaging (AID 483;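 active = visual image review flags a hit and inhibition of aggregation exceeds 20%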;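 note: compound exposure lasted 3 days before fixation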;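 for nuclei count: percent of the per-plate median nuclei count of sample wells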). As to conditions: exon1htt(103Q)mCFP cell line, aggregate imaging, at 2 µM; inhibition of aggregation: stronger effect = higher value; nuclei count: measured here: cell count, toxicity.
The nature of assay [3]: inhibitors of E-selectin induction by TNFa, primary screen, imaging, HUVEC, immunofluorescence, MLSMR starter and 10KST1 sets (AID 487;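 active = visually confirmed hit in the image check and inhibition above 20%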;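 for inhibition: signal is fraction of cell area covered by stained E-selectin grains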;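 for nuclei count: 100% = median nuclei count of all wells on the same plate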). As to conditions: HUVEC TNFalpha-induced E-selectin immunofluorescence imaging, at 2 µM; inhibition: stronger effect = higher value; nuclei count: measured here: cell number, toxicity.
For assay [4], the target named is Voltage-gated potassium channel subunit beta-2 (Rattus norvegicus) (UniProt P62483). The assay can be described thus: KvBeta enzyme negative modulators, primary screen, biochemical, NADPH fluorescence (AID 622;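 active = fluorescence slope higher than the sample average by over 3 SD, cut at about -0.22 in these data, passing the limit was not always enough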;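 note: slope of raw intensity against log time taken from 70 to 1610 s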). The following applies: recombinant KvBeta, 4-cyanobenzaldehyde reduction, at 10 µM, stronger effect = higher value.
Sequence of Voltage-gated potassium channel subunit beta-2 (Rattus norvegicus) (P62483 whole entry, looked up): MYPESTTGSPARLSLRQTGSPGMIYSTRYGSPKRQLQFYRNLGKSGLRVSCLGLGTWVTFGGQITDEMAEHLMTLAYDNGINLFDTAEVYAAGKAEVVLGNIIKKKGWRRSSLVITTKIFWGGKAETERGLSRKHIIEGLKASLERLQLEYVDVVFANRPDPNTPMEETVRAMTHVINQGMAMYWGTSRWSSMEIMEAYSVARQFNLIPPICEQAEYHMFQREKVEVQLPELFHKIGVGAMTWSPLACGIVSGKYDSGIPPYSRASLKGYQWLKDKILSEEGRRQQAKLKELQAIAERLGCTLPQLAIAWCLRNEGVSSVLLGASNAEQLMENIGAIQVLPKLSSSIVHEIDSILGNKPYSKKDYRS
Assay [5] has the same target. The assay can be described thus: KvBeta positive modulators, primary screen, biochemical, NADPH fluorescence (AID 623;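 active = NADPH fluorescence slope more negative than the mean of all samples by about 3 SD, 99.7% confidence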;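 note: fluorescence intensity change per second fitted from 20 to 320 s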). The following applies: Recombinant KvBeta, NADPH fluorescence decrease slope, 10 min; at 10 µM; stronger effect = lower value.
Assay [6] has as its target Alpha-2C adrenergic receptor (Homo sapiens) (UniProt P18825). The assay can be described thus: modulators of alpha2C/GIRK thallium flux, primary screen, cell-based, HEK293 alpha2C/GIRK1/2 (AID 624;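 active = fluorescence slope after compound addition differing from the mean of all screened samples at 99.7% confidence, in either direction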;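 note: slope of fluorescence ratio to pre-addition baseline per second over 15 to 24 s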). The following applies: thallium flux BTC fluorescence, at 10 µM, actives lie on both sides.
Assay [7] can be described thus: inhibitors of Sendai virus-induced IRF3 signaling, primary screen, TLR/RLR signaling modifier project, cell-based, Sendai virus stimulus, luciferase, 10K MLSCN set (AID 602276).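 Note: firefly luciferase from ISG56 promoter only with Renilla not read in this screen; 0% = Sendai virus plus DMSO and 100% = medium plus DMSO without virus.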 The following applies: HEK293 RL24 IRF3 luciferase reporter, at 10 µM, stronger effect = higher value.
Assay [8] in a line: inhibitors of poly I:C-induced TLR3 signaling, primary screen, cell-based, poly I:C stimulus, luciferase, 10K MLSCN set (AID 602277;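 active = inhibition of the reporter signal at or above 50%; inactive = inhibition below 50%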). As to conditions: HEK293-TLR3 RL24 IRF3 luciferase reporter, at 10 µM, stronger effect = higher value.

Sequence of Alpha-2C adrenergic receptor (Homo sapiens) (P18825 whole entry, looked up): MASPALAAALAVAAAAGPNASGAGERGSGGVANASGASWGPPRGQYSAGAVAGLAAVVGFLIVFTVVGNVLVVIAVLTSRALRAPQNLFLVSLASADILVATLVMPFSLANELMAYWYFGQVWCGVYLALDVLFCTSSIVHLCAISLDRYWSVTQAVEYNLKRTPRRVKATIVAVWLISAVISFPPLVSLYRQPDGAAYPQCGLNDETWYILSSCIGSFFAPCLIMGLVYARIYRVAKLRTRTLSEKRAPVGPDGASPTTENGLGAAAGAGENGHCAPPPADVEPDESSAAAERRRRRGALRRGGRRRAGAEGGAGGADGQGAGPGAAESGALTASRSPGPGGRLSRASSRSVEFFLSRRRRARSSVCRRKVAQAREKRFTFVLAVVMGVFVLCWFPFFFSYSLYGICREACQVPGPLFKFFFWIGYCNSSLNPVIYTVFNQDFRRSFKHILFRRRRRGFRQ

Consider `COc1cc2c3c(c1)/C(=C1/SC(NC(C)=O)=NC1=O)C(=O)N3C(C)(C)C=C2C`, for which, in assay [1], the cell count amounted to 381. In addition, the inhibition in assay [1] was -2% (inactive); in assay [3], -35.9% (inactive); in assay [7] it was 18% (inactive); in assay [8], 16.3% (inactive). The inhibition of aggregation in assay [2] is 7.7% (inactive). Besides, the nuclei count in assay [2] stood at 91.9%; in assay [3], 91%. Besides, the fluorescence slope in assay [4] is -0.467 (inactive). For the same compound, the NADPH fluorescence slope in assay [5] was -2e-05 (inactive). Moreover, in assay [6], the slope is 0.00288 (inactive).
Regarding `CC1CCCN(C(=O)C23CCC(C)(C(=O)C2)C3(C)C)C1` (configuration not stated), the cell count in assay [1] is 636. Also, the inhibition is 0% (inactive) in assay [1], -29.8% (inactive) in assay [3], 5.18% (inactive) in assay [7] and 8.32% (inactive) in assay [8]. Further, the inhibition of aggregation in assay [2] was -8.3% (inactive). The figures for the nuclei count in assay [2] and in assay [3] were 90.8% and 99.7%, respectively. Moreover, the fluorescence slope in assay [4] is -0.593 (inactive). Besides, in assay [5], the NADPH fluorescence slope is -1.7e-05 (inactive). The slope in assay [6] was 0.00596 (inactive).
Take `Cc1cccc(C(OC(=O)c2ccco2)C(=O)NCc2ccccc2)n1` (configuration not stated): the cell count in assay [1] came out at 724. For the same compound, the inhibition in assay [1] is -15.3% (inactive); in assay [3], -79.6% (inactive); in assay [7], -5.03% (inactive); in assay [8], 21.1% (inactive). Further, the inhibition of aggregation in assay [2] is -7.2% (inactive). The nuclei count in assay [2] stood at 104%; in assay [3] it was 106%. Besides, in assay [4], the fluorescence slope is -0.478 (inactive). Also, in assay [5], the NADPH fluorescence slope was -1.3e-05 (inactive). For the same compound, the slope in assay [6] is 0.00475 (inactive).
`CC(C)n1c(CN2CCN(C)CC2)nc2c1c(=O)n(C)c(=O)n2C`: the cell count in assay [1] was found to be 600. Besides, the inhibition in assay [1] was -5.3% (inactive); in assay [3] it was -24.8% (inactive); in assay [7], 22.2% (inactive); in assay [8] it was 22.9% (inactive). The inhibition of aggregation in assay [2] was 0.5% (inactive). Also, the values for the nuclei count in assay [2] and in assay [3] were 103% and 118%, respectively. The fluorescence slope in assay [4] is -0.488 (inactive). For the same compound, the NADPH fluorescence slope in assay [5] was -4.5e-05 (inactive). Also, the slope in assay [6] is 0.00573 (inactive).
Consider `CCCCN(Cc1cc2cc(OC)ccc2[nH]c1=O)C(=O)c1ccccn1`, for which the cell count in assay [1] was 339. Further, the inhibition in assay [1] was -17.9% (inactive); in assay [3] it was -11.8% (inactive); in assay [7] it was -4.21% (inactive); in assay [8] it was 98.1% (active). In addition, the inhibition of aggregation in assay [2] is -18.3% (inactive). Moreover, the nuclei count is 101% in assay [2] and 89.4% in assay [3]. In addition, the fluorescence slope in assay [4] was -0.332 (inactive). Further, in assay [5], the NADPH fluorescence slope is -6.3e-05 (inactive). Further, in assay [6], the slope is 0.00511 (inactive).
Consider `CCOC(=O)C1CCCN(C/C(O)=C(\C#N)c2nc(-c3ccc(Cl)cc3)cs2)C1` (configuration not stated), for which the cell count in assay [1] came out at 479. In addition, the inhibition in assay [1] is 1% (inactive); in assay [3], -39.9% (inactive); in assay [7] it was 14.3% (inactive); in assay [8], 2.09% (inactive). Moreover, the inhibition of aggregation in assay [2] is -6.9% (inactive). Also, the results for the nuclei count in assay [2] and in assay [3] were 112% and 120%, respectively. Moreover, the fluorescence slope in assay [4] was -0.499 (inactive). In addition, the NADPH fluorescence slope in assay [5] was -3.4e-06 (inactive). Further, in assay [6], the slope was 0.00581 (inactive).
As to `COC(=O)C1=C(C)C(c2cccs2)NC(=O)N1C` (configuration not stated), in assay [1], the cell count was determined as 464. Also, the inhibition in assay [1] is 4.4% (inactive); in assay [7], 15.4% (inactive); in assay [8] it was 17.5% (inactive). Moreover, the inhibition of aggregation in assay [2] is -0.4% (inactive). Also, the nuclei count in assay [2] came out at 102%; in assay [3] it was 137%. For the same compound, the fluorescence slope in assay [4] is -0.618 (inactive). Also, in assay [5], the NADPH fluorescence slope is -2.3e-05 (inactive). Besides, the slope in assay [6] was 0.0046 (inactive).
As to `O=C(c1ccc(Cl)s1)N1CCN(c2nc3ccccc3s2)CC1`, the cell count in assay [1] came to 721. Besides, the inhibition is -17.3% (inactive) in assay [1], -31.6% (inactive) in assay [3], 8.1% (inactive) in assay [7] and 6.32% (inactive) in assay [8]. For the same compound, the inhibition of aggregation in assay [2] was -16.4% (inactive). Moreover, the nuclei count in assay [2] came out at 104%; in assay [3], 107%. In addition, the fluorescence slope in assay [4] is -0.392 (inactive). Further, the NADPH fluorescence slope in assay [5] was 2e-05 (inactive). Besides, the slope in assay [6] is 0.00557 (inactive).
In the case of `Cc1ccc2c(CC(=O)OCc3csc(C)n3)coc2c1`, in assay [1], the cell count was 367. The inhibition was 0.2% (inactive) in assay [1], 6.62% (inactive) in assay [7] and 30% (inactive) in assay [8]. Further, the inhibition of aggregation in assay [2] is 7.3% (inactive). In addition, the figures for the nuclei count in assay [2] and in assay [3] were 92.6% and 106%, respectively. The fluorescence slope in assay [4] is -0.44 (inactive). Further, in assay [5], the NADPH fluorescence slope is 2.3e-05 (inactive). Also, the slope in assay [6] was 0.00641 (inactive).
